Screening data: PubChem BioAssay, National Center for Advancing Translational Sciences (NCATS)
HT1080 IDH1KD tx: HT-1080 IDH1 knockdown cell toxicity (counter line) | AID 686971 | HT-1080 IDH1 knockdown viability, ATP luminescence, 48 h | actives 2% (n = 360,000) | Potency, µM (series often up to 46.1 µM), inactives show at the highest dose activity, negative = toxicity, hits mostly cytotoxic;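 also: 0% = DMSO wells and -100% = cell-free medium wells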
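In this qHTS, HT-1080 cells depleted of IDH1 are exposed for 48 h at 37 °C to compound titrations. Toxicity is scored from CellTiter-Glo luminescence, with DMSO as full viability and medium alone as none.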
KB-V1 MDR tox: kills drug-selected multidrug resistant KB-V1 cells; actives 3.4% (n = 400,000); KB-V1 MDR cells viability, CellTiter-Glo, 72 h; AID 1347076; Potency, µM (series often up to 46.1 µM), usual class: cytotoxic; also: nearly all actives have a fitted effect of over 60% in size
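Cytotoxicity toward P-gp-expressing KB-V1 cells was determined as loss of CellTiter-Glo luminescence after 72 h at 37 degrees C. Compounds were tested in quantitative HTS format across a concentration range, with curves fitted to normalized data.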
KB-3-1 cytotox: KB-3-1 parental cell cytotoxicity; KB-3-1 viability, CellTiter-Glo ATP luminescence, 72 h; Potency, µM (titrated, usually from 46.1 µM), usual class: cytotoxic; actives 1.4% (n = 400,000); also: nearly all actives have a fitted effect of over 60% in size
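Here the drug-naive KB-3-1 line serves as comparator for MDR sub-line selectivity; cells received compound titrations, 72 h at 37 °C, then CellTiter-Glo readout.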
TDP1 cell noCPT: qHTS for Inhibitors of human tyrosyl-DNA phosphodiesterase 1 (TDP1): qHTS in cells in absence of CPT | Potency, µM (series often up to 46.2 µM), without a hit: at the top dose activity change, negative = growth inhibition, usual class: inhibitors | actives 15% (n = 420,000) | DT40 Tdp1-/- hTDP1 cells, no CPT, ATP luminescence, 48 h | AID 686978, 2013; also: nearly all actives have a fitted effect of over 55% in size
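Readout: luminescence from CellTiter-Glo after 30 min in the dark at RT. Cells: DT40 Tdp1-/- with stable hTDP1, 400/well. Exposure: compounds alone, ≥48 hr, 37 °C.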
DT40 TDP1 CPT: growth inhibition of DT40 Tdp1-/-;hTDP1 cells with camptothecin (screen for TDP1 inhibitors); chicken DT40 Tdp1-/-;hTDP1 cells + 20 nM CPT, ATP luminescence, 48 h; Potency, µM (titrated, usually from 46.2 µM), without a hit: at the top dose activity change, negative = growth inhibition, usual class: inhibitors; actives 12% (n = 420,000); AID 686979; also: nearly all actives have a fitted effect of over 55% in size
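Chicken DT40 Tdp1-/- cells stably complemented with human TDP1 were seeded at 400 cells/well in medium containing 20 nM camptothecin, exposed to pin-transferred compounds, and grown at 37 °C for at least 48 hr. Viability was read as ATP luminescence.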
HT1080-NT tox: kills 2HG-producing HT-1080-NT fibrosarcoma cells | actives 1.6% (n = 360,000) | HT-1080-NT fibrosarcoma viability, CellTiter-Glo ATP luminescence, 48 h | Potency, µM (series often up to 46.1 µM), inactives show at the highest dose activity, negative = less viability, usual class: cytotoxic;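 also: NT is the 2HG producing partner of a matched IDH1 knockdown line; 0% = DMSO-treated cells and -100% = media-only wells without cells; nearly all actives have a fitted effect of over 55% in size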
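Viability by CellTiter-Glo luminescence after 48 h compound exposure at 37C of HT-1080-NT cells (750/well, RPMI, 5% FBS). % activity scaled between DMSO wells and medium-only wells, then curve-fitted and categorized by curve class.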
* marks the source's active call; other numbers are inactive results; i = inactive; u = inconclusive; x = no result shown. Compounds with a hit are over-represented: about 19% of the library has one in this group of screens. Calls follow the shape of the dose curve; as a rule, active = well fitted curve in the direction sought with a large enough effect; inconclusive = small, poorly fitted or top-dose-only effect, or another doubt; inactive = no such curve, though single readings can be large; an effect the other way counts as inactive or inconclusive. Unless noted, % is scaled to controls: 0 for no effect and ±100 for the full control effect; potency is read from the fitted curve at half-maximal effect.

SMILES | HT1080 IDH1KD tx | KB-V1 MDR tox | KB-3-1 cytotox | TDP1 cell noCPT | DT40 TDP1 CPT | HT1080-NT tox
COc1ccc2cc(CN(CCc3ccccc3)Cc3nnnn3Cc3ccco3)c(=O)[nH]c2c1 | -7% | i | i | 16µM* | u | -1%
COc1ccc(C(=O)C(C)OC(=O)c2sc(C)nc2C)cc1 (stereo unspecified) | 1% | i | i | 4% | -1% | 10%
CC(=O)N1c2ccc(S(=O)(=O)N3CCC(C(=O)Nc4cccc(C)c4C)CC3)cc2CC1C (stereo unspecified) | 8% | i | i | -18% | u | 0%
COc1cc(OC)cc(C(=O)Nc2ccc3nc4c(c(Nc5ccc(OC)c(OC)c5)c3c2)CCCC4)c1 | x | i | i | 23µM* | 4.1µM* | x
COc1cc(C(=O)NCCC(C)C)ccc1OCc1ccc(Cl)cc1Cl | -6% | 15µM* | u | u | u | -6%
Cc1cc(OCc2cn3cccnc3n2)ccc1Cl | -1% | i | i | -9% | -1% | -4%
Cc1ccccc1C(=O)N1CCN(c2ccc(NC(=S)NC(=O)c3ccco3)cc2)CC1 | u | i | u | 26µM* | 23µM* | u
O=[N+]([O-])c1ccc(C=Nc2cccc3ccccc23)s1 | 23µM* | u | u | 21µM* | 21µM* | -23%
Cc1ccc(CNC(=O)Cn2ccn(-c3cc(C)cc(C)c3)c(=O)c2=O)cc1 | x | x | x | -18% | -2% | x
C[C@H]1CN([C@@H](C)CO)C(=O)CCCn2nncc2CO[C@@H]1CN(C)Cc1ccncc1 | 2% | i | i | -3% | -25% | -2%
COc1ccc(Nc2cc(C)nc(NCc3ccccc3)n2)cc1 | 21µM* | u | u | 4.6µM* | 5.2µM* | 18µM*
Cc1cccc(NC(=O)Nc2nnc([C@H]3C[C@H](O)[C@@H](CO)O3)s2)c1 | 15% | i | i | -9% | u | 4%
COc1ccccc1NS(=O)(=O)c1cc(C(=O)N2CCN(C/C=C/c3ccccc3)CC2)ccc1C | -14% | i | i | u | u | -14%
CCOC(=O)Cn1nc(-c2ccc(Cl)cc2)ccc1=O | -20% | i | i | u | u | 0%
O=C(CC1Sc2ncnn2C1=O)Nc1ccc(Br)cc1 (stereo unspecified) | -4% | i | i | 4.6µM* | 2.1µM* | -11%
O=C1c2oc3ccccc3c(=O)c2C(c2ccccc2F)N1Cc1ccc2c(c1)OCO2 (stereo unspecified) | x | i | i | u | -25% | x
Fc1ccc(Cn2c(-c3cccc(Br)c3)nc3ccccc32)cc1 | x | x | x | 18µM* | u | x
NCCc1ccc(O)c(O)c1 | -26% | i | i | 4.6µM* | 5.2µM* | -23%
O=C(Nc1nnc(SCCN2CCOCC2)s1)C1CC(=O)N(c2ccc(F)cc2)C1 (stereo unspecified) | -5% | i | i | -9% | -5% | -10%
COc1ccc(-c2nn(-c3ccccc3)cc2/C=N/N=C(N)N)cc1OC | u | i | u | 13µM* | 23µM* | -12%
S=C(NCCCN1CCOCC1)N1CCN(c2nc(-c3ccc(Cl)cc3)cs2)CC1 | u | i | u | 4.1µM* | 7.3µM* | u
CCCN1CCN(C(=O)Cn2ncc3c4ccccc4n(Cc4cccc(Cl)c4)c3c2=O)CC1 | x | i | i | 12µM* | 13µM* | x
Cc1ccc(-c2nc3sc(CCNC(=O)c4ccc(C)c(C)c4)c(C)n3n2)cc1 | x | i | i | -27% | 1% | x
Cc1ccc(-c2noc(C3CCCN(C(=O)c4cccc([N+](=O)[O-])c4)C3)n2)o1 (stereo unspecified) | -1% | i | i | -19% | u | -4%
O=S1(=O)CCO[C@H]2Cc3ccccc3[C@H]2N1Cc1ccccc1Br | 2% | i | u | 23µM* | u | -1%
SMILES | HT1080 IDH1KD tx | KB-V1 MDR tox | KB-3-1 cytotox | TDP1 cell noCPT | DT40 TDP1 CPT | HT1080-NT tox
COc1ccc(N2c3ccccc3CN(Cc3ccccc3)[C@@H](C)[C@H]2Cc2cccnc2)cc1 | u | i | i | 21µM* | u | u
Cc1ccc(C)c(NC(=O)Cc2coc3cc4c(cc23)CCC4)c1 | -2% | i | i | -12% | -12% | -4%
Cc1cccc(COc2ccccc2C(=O)N(C)CC(=O)Nc2cccc(F)c2)c1 | -12% | i | u | u | u | -3%
Cc1ccccc1-c1nc(CN2CCC(C(=O)NC3CC3)CC2)c(C)o1 | 25% | i | i | 1% | -6% | 2%
Cc1ccc2c(c1)c(=O)c(Br)c(C)n2Cc1ccccc1 | 1% | 18µM* | u | u | u | 6%
Cc1ccc(S(=O)(=O)C(CNC(=O)COc2ccc(Cl)cc2)c2ccco2)cc1 (stereo unspecified) | x | i | i | u | 23µM* | x
CC(C)COc1ccc(C(=O)Nc2cc(S(=O)(=O)N3CCOCC3)ccc2N2CCCC2)cc1 | 0% | i | i | 26µM* | 16µM* | -6%
CC(=O)Nc1ccc(OCCOc2ccc(/C=C3/C(=N)N4C=CSC4=NC3=O)cc2)cc1 | 0% | i | i | 10µM* | 21µM* | 4%
Cc1ccc2c(c1)/C(=C/c1ccccc1C)C(=O)N2 | u | u | i | u | -30% | u
O=S(=O)(c1ccccc1)c1cnc(-c2cccnc2)nc1-c1ccc(Cl)c(Cl)c1 | 0% | 6.5µM* | i | -23% | u | 6%
CS(=O)(=O)N1CCc2cc(C(=O)NCc3ccccc3)ccc21 | x | u | i | -26% | -8% | x
Fc1ccc(NCc2ccccc2-c2nnc(-c3ccccc3Cl)o2)cc1 | x | i | i | u | 1% | x
O=C(CN1CCC(O)(c2cccc(F)c2)CC1)NCCc1c[nH]c2ccccc12 | -4% | u | i | u | u | -6%
COc1ccc2c(c1)CC[C@@H]1[C@@H]2CC[C@]2(C)[C@@H](C(C)=O)C[C@@H]12 | 2% | u | u | u | u | -2%
CC1CCCCC1NC(=O)CN1C(=O)NC(C)(c2cccc(Br)c2)C1=O (stereo unspecified) | -2% | i | u | u | -16% | -3%
Cc1ccc(S(=O)(=O)N2C[C@H]3n4c(=O)ccc(=O)n4C[C@H](OC(=O)NC4CC4)[C@@]3(O)C2)cc1 | 6% | i | i | -12% | -13% | 3%
